In ChEMBL document CHEMBL4513216, “Probing the Open Global Health Chemical Diversity Library for Multistage-Active Starting Points for Next-Generation Antimalarials” (ACS Infect Dis, 2020):
Among all 69,000 compounds or so, about 8,600 (12%) showed an effect of 50% or more. This is one part of a sample in which strong results are shown more often than they occur.

The compounds below were run on Plasmodium berghei (assay: Screen against P. berghei liver stage (PbLuc), transformed with Luciferase, at 10uM). Conditions: tested at 10 uM.
Type: functional, HepG2
With O=C(c1cc(-c2cccs2)cs1)N1CCSCC1 the INHIBITION was -61.1%.
CCN(CC)C(=O)CNC(=O)c1ccc(-c2ccsc2)nc1C gave an INHIBITION of 34.5%.
For CN1C(=O)C2(CCN(C(=O)c3ccccc3)CC2)c2cccc(F)c21, the INHIBITION was 43.8%.
With CCO[C@@H]1CO[C@@]2(CCN(Cc3ccc4c(c3)OCO4)C2)C1 the INHIBITION was 18.6%.
In the case of CC(C)[C@@H](C)NC1CCN(c2ccc(-n3ccnc3)cc2)CC1, the INHIBITION is reported as 16.6%.
With COc1cc(-c2cccc3c2OC(CN)C3)cc(OC)c1OC (stereo not given) the INHIBITION was 48%.
Work on CSc1ccc(OCCN2CCC(n3cncn3)CC2)cc1 yielded an INHIBITION of 27.6%.
CCOCCN1CCN(Cc2nc(C)no2)CC1CC (stereo not given) showed an INHIBITION of 54.4%.
Compound CN(Cc1nccn1C)C(=O)c1cccc(CCC(C)(C)O)c1 has an INHIBITION of 39.4%.
For CCOc1cc(C)nc(N2CCN(C(=O)c3cnc[nH]3)CC2)n1, the INHIBITION was -3.2%.
NC(=O)c1cccc(CNCC=Cc2ccccc2)c1 was tested, and the INHIBITION was 17.1%.
Compound Cc1cc(-c2nn(C)c(Cl)c2CN2CC[C@@](O)(C3CCC3)[C@H](C)C2)no1 has an INHIBITION of 33.9%.
O=C(NCc1ccccc1)N1CCC(Oc2ncccc2Br)CC1 was tested, and the INHIBITION was 74.4%.
COCC(=O)N1CCCC1c1cc(N2CCN(C(C)=O)CC2)cc(C)n1 (stereo not given) gave an INHIBITION of 18.9%.
Work on O=C1NCCN2CCN(Cc3ccc(Cl)c(Cl)c3)CC12 (stereo not given) yielded an INHIBITION of 52.2%.
CN1CCCC2(CCN(Cc3cncn3C3CCCCC3)C2)C1=O (stereo not given) showed an INHIBITION of 62.1%.
CCCN(Cc1nnnn1C1CC1)CC1COc2ccccc2O1 (stereo not given) showed an INHIBITION of -16.6%.
Cc1cccc(OCCNC(=O)Cn2ccc(C)cc2=O)c1 showed an INHIBITION of 28.7%.
COCCOCC(=O)Nc1ccc(C)cc1Br was tested, and the INHIBITION was -5.51%.
CCCNC(=O)COc1cc(C)c2c(C)nn(-c3ccccc3)c2n1 gave an INHIBITION of 31.3%.
For Cc1c[nH]c(C2COCCN2C(=O)CCc2c(C)n[nH]c2C)n1 (stereo not given), the INHIBITION was -3.65%.
Compound CS(=O)(=O)N1CCCC12CCCN(C(=O)c1ccc3[nH]ccc3c1)C2 (stereo not given) has an INHIBITION of 57.9%.
COCC1CCN(C(=O)c2cn(Cc3ccccc3C(F)(F)F)nn2)C1 (stereo not given) gave an INHIBITION of -49.3%.
CC(C)N(C)C(=O)C1=NOC2(CCN(C(=O)c3ccncc3)C2)C1 (stereo not given) gave an INHIBITION of 3.47%.
With COc1cc(OC)cc(C(=O)NCC(c2cccn2C)N2CCCC2)c1 (stereo not given) the INHIBITION was 28.4%.
In the case of Cn1cccc1C(=O)N1CCCCC12CC(=O)N(c1cccnc1)C2 (stereo not given), the INHIBITION is reported as -80.2%.
Work on CC(C)C[C@H](NC(=O)Nc1ccc(F)c(Cl)c1)C(=O)O yielded an INHIBITION of 47.1%.
For CO[C@H]1CCN(Cc2cnn(C)c2)[C@@H]2CN(Cc3ccncc3)C[C@H]12, the INHIBITION was 7.31%.
O=S(=O)(c1cccnc1)N1C[C@@H]2COC[C@]2(CN2CCOCC2)C1 was tested, and the INHIBITION was 55.5%.
Cc1cc(CC(C)Nc2nc(C3CCCC3)nc3c2cnn3C)[nH]n1 (stereo not given) was tested, and the INHIBITION was 45.1%.
